Pf apPOL block = Pf-apPOL inhibitors, biochemical, fluorescence; Plasmodium falciparum apicoplast DNA polymerase (apPOL); Recombinant Pf-apPOL, molecular beacon fluorescence, 1.5 h; AID 1794808, 2022; 210,000 tested, 0.25% active; inhibition, % at 10 µM
mHTT CaM bind = mutant huntingtin-calmodulin interaction inhibitors – biochemical, AlphaScreen, primary screen; P42858; AlphaScreen His-mHTT/GST-CaM binding, luminescence; inhibition, % at 15 µM; 190,000 tested, 3.6% active; AID 1671202, 2021;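 note: 0% = both proteins with DMSO and 100% = one protein alone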
Numbers without * were called inactive; . = not tested or not shown; ! = not active in a repeat. Sampled rows, rich in hits. Any-hit rate of the full collection: about 3.5%. Cut-off read from the data, not from the text of the source: active = inhibition above about 50%; inactive = the rest.

SMILES	Pf apPOL block	mHTT CaM bind
Cc1ccc(NC(=O)N2CCC(N3CCN(Cc4ccc(F)cc4)C3=O)CC2)c(C)c1	-4	13
Brc1cccc(CN2CCC(N3CCCCCC3)CC2)c1	70*	-2
Clc1cc2c(c3ncccc13)OCN(CCCN1CCOCC1)C2	-12	100*
N#CC(=Cc1ccncc1)C(N)=O	-10	.
Cc1ccc(Nc2nc(-c3c(C)nc4ncccn34)cs2)cc1	-1	80*
Cc1scc2nc(C(=O)Nc3ccccc3)nc(N3CCCC3)c12	-3	12
Cn1nc(-c2nnc(-c3ccccc3F)o2)c2c1CCN(C(=O)c1cccc(F)c1)C2	-3	11
COc1cc2c(cc1NCc1ccccn1)oc1ccccc12	-4	15
CCOc1cccc(C=Nc2nnc(SC)s2)c1O	-3	.
Cc1cc(NC(=S)NNC(=O)c2cccnc2Oc2ccccc2)ccc1Br	-31	.
COc1ccc(-c2coc3c(C)c4oc(=O)c5c(c4cc23)CCC5)cc1	-4	2
Cc1ccc([C@H]2C[C@@H](n3cc(C4CC4)nn3)[C@H](O)CN2Cc2cccs2)cc1	-1	32
CN(C)C(=O)C1CCN(c2nc3ccc(-c4ccccc4F)nc3s2)CC1	-13	14
O=C1CSC(c2cn(-c3ccccc3)nc2-c2ccccc2)N1Cc1ccco1 (stereo not drawn)	-3	59*
CC(C)c1nn(-c2ccc(Cl)c(Cl)c2)c(C(C)C)c1C(=O)N1CCOCC1	-2	67*
O=[N+]([O-])c1cccc(C2Nc3c(cccc3[N+](=O)[O-])C3C=CCC32)c1 (stereo not drawn)	-6	72*
O=C(Cc1cccs1)N1CCc2nc3cc[nH]n3c(=O)c2C1	-1	1
CN(C)c1ccc(C=C2c3cc([N+](=O)[O-])cc([N+](=O)[O-])c3-c3c2cc([N+](=O)[O-])cc3[N+](=O)[O-])cc1	-1	44
COc1ccccc1Nc1c([N+](=O)[O-])c(=O)oc2ccccc12	2	10
Cc1ccc(NC(=O)Cn2c(-c3ccccc3F)nc3ccccc3c2=O)cc1Cl	-1	12
CC(=O)N1c2ccccc2NC2=C(C(=O)CC(c3ccccc3)C2)C1c1cccs1 (stereo not drawn)	-8	16
CCN(CC)c1ccc(N=C2C(=O)Nc3ccccc32)cc1	-39	100*
Cn1c(=O)c2c(nc(N3CCCCC3)n2Cc2c(Cl)cccc2Cl)n(C)c1=O	-6	-3
CCn1cc(C(=O)NCCOC)c2cc(OC)c(OC)cc2c1=O	-7	-2
O=C1OC(c2cc([N+](=O)[O-])ccc2Cl)=N/C1=C\c1ccco1	0	0
SMILES	Pf apPOL block	mHTT CaM bind
COc1ccc(OCC(=O)N2CCc3c(c(C(=O)NCc4cccc(C)c4)nn3C)C2)cc1	-6	70*
COc1ccc(OC)c(Nc2ncc3c(n2)CCN(Cc2ccccc2C)C3)c1	0	13
COc1ccc(CCNC(=O)N2CCN(Cc3nnnn3-c3cccc(F)c3)CC2)cc1	-11	-8
NC(=O)C1(N2CCCCC2)CCN(c2ccc(N3C(=O)COCC3=O)cc2[N+](=O)[O-])CC1	-14	0
COc1cc(-c2c(C#N)c(N)nc(SC)c2C#N)cc(OC)c1OC	0	-2
CCOc1ccc(C2(c3ccc(O)cc3)CCCCC2)cc1	-2	86*
Cc1ccc(CNC(=O)CSc2nc3nc(C)c(Cc4ccccc4)c(C)n3n2)cc1	0	22
COc1cc(O)c(C(CCN2CCOCC2)c2ccc3c(c2)OCO3)c(OC)c1 (stereo not drawn)	-7	24
CCOC(=O)C(=O)N1CCN(c2ncnc3c2nnn3C)CC1	-3	-14
CC(=O)Nc1nc2cc3sc(NC(C)=O)nc3cc2s1	53*!	-6
Cn1ccc(-c2ccnc(NN)n2)n1	.	99*
CC(=O)c1c(C(C)=O)c(C)n(CCc2c[nH]c3ccccc23)c1C	-13	5
CCN(CC)c1ccc(N=Nc2c(O)ccc3ccccc23)cc1	-12	.
COc1ccc(C2NC(=O)NC(C)=C2C(=O)Nc2ccc(C)c(Cl)c2)cc1OC (stereo not drawn)	0	54*
CN1CCN(C(=O)C(=O)N2CCN(C)CC2)CC1	.	-2
CCC(=O)Nc1c2c(nn1-c1ccccc1C)CSC2	4	2
CCCn1cc(S(=O)(=O)Nc2ccc(Cl)cc2F)c2cccnc21	13	39
COc1cc(/C=C2\C(=O)Nc3ccc(Cl)cc32)cc(OC)c1OC	-5	0
CC(=O)N(C1=C(N2CCOCC2)C(=O)c2ccccc2C1=O)c1ccccc1	0	20
C[C@H]1C(c2ccccc2)=NN(c2ccccc2)[C@@H]1CO	-5	15
O=C(NC(c1ccccc1)c1ccc2cccnc2c1O)c1ccccc1 (stereo not drawn)	2	100*
N#C/C(=C\c1c[nH]c2ccccc12)c1[nH]nc(N)c1C#N	1	54*
COc1ccc(-c2nnc(N3CCC(C(=O)NCc4cccc(Cl)c4)CC3)o2)cc1	6	10
Cc1nn(CC(O)COC(c2ccccc2)c2ccccc2)c(C)c1Br (stereo not drawn)	-1	99*
COCCn1cc2c3c(cccc31)CN(C(=O)Cc1c(F)cccc1Cl)CC2	0	-3
SMILES	Pf apPOL block	mHTT CaM bind
C=CCNCCOc1ccc(Br)cc1C	-2	54*
COc1cc(-c2nc3ccccc3c(=O)n2Cc2c(F)cccc2F)cc(OC)c1OC	-1	-2
CCOc1ccc(C(=O)N2CCC3(CC2)NC(=O)N(Cc2ccc(Cl)cc2)C3=O)cc1	-2	12
COc1ccc(NC(=O)N2CCc3c(c(COc4ccc(F)cc4)nn3C)C2)cc1F	-3	35
COc1ccc(-c2csc(Nc3ccc(NC(C)=O)cc3)n2)cc1	0	60*
COc1ccc(-c2cc(C(=O)O)c3cc(C)ccc3n2)cc1	-5	-3
COc1cccc(CC(=O)N2CCCC2COc2ccc(C(=O)N3CCCC3)cc2)c1 (stereo not drawn)	-4	4
CN(C)c1ccc(C(=O)N2CCCc3ccccc32)cc1	-9	.
COc1ccc(CNS(=O)(=O)c2ccc3[nH]c4c(c3c2)CCCCC4)cc1	-5	97*
CN(CC(=O)N1N=C(c2cccn2C)CC1c1ccc(Cl)cc1)C(=O)C1CCC1 (stereo not drawn)	-5	49
COc1ccc(C2=NN(C(=O)CN3CCOCC3)C(c3cccc(OC)c3OC)C2)cc1 (stereo not drawn)	-3	6
COc1cccc(C(=O)NC(c2ccc([N+](=O)[O-])cc2)c2cc(Cl)c3cccnc3c2O)c1 (stereo not drawn)	-9	20
Cc1ccnc(N2CCCC(C(=O)N3CCN(c4cc(Cl)ccc4C)CC3)C2)n1 (stereo not drawn)	-5	90*
COc1ccc(N2C(=O)/C(=C/c3cccc([N+](=O)[O-])c3)N=C2c2cccc(Cl)c2)c(OC)c1	-2	6
COc1ccc(-c2c(O)c3ccc(O)cc3oc2=O)cc1	1	0
CCn1c(=O)c(-c2ccc(C(=O)Nc3cc(C)cc(C)c3)cc2)nc2cccnc21	-3	-4
CC(C)=CC1C(CN)C1(C)C (stereo not drawn)	-5	96*
